The text below walks through data of PubChem BioAssay AID1117358 (Southern Research Institute, 2015).

Screen size: about 2,300 compounds; about 160 (7%) were called active. A selection follows. Results with a measured potency or affinity are listed apart. Values without a mark were called inactive. The rule behind the calls is not given here.

The experiment can be described thus: viability loss in Vero cells – cytotoxicity control for Vif-APOBEC3G degradation inhibitor project, dose response (AID 1117358). Conditions: CellTiter-Glo ATP luminescence, 72 h; series mostly up to 40 µM; viability: at the top concentration. For orientation: Cellular ATP, detected with luciferase, serves as a proxy for viable cell number.
A word on the viability: it is a read-out of living cells in per cent, often relative to untreated cells. Consider `CC(C(=O)N1CCOCC1)(c1ccccc1)c1ccccc1`, for which the “viability” value was 99.1%.

In the case of `COc1ccc(C(C)(C)C)cc1NC(=O)C1C2C=CC(C2)C1C(=O)O` (stereo not drawn), the “viability” value was 95.7%.

Turning to `CC1CCCC(NC(=O)Cn2cc3c(n2)CCCCC3)C1C` (stereo not drawn), the “viability” value is 97.6%.

As for `CCOC(=O)N1CCN(CC(=O)c2ccc3c(c2)CCN3C(C)=O)CC1`, the “viability” value is 103%.

Take `CCOC(=O)c1ccc(NC(=O)CSCc2ccco2)cc1`: the “viability” value was 105%.

Take `CCOc1ccc2[nH]c(=O)c(CN(Cc3nnnn3Cc3ccco3)C3CCCCC3)cc2c1`: the “viability” value was 94.2%.

Regarding `Cc1cc(C)n(CC(O)CN2c3ccccc3Sc3ccccc32)n1` (stereo not drawn), the “viability” value is 92.5%.

For `COC(=O)COc1ccc(S(=O)(=O)NCc2ccco2)cc1Cl`, the “viability” value is 95.7%.

With `CCOc1cc(Cl)c(S(=O)(=O)NCc2ccccn2)cc1Cl`, the “viability” value is 90.8%.

With `O=C(Cn1ncc2c(=O)oc3ccccc3c21)N1CCCc2ccccc21`, the “viability” value was 94.4%.

In the case of `CCC(C)NS(=O)(=O)c1ccc(S(=O)(=O)N(CC(=O)Nc2ccccc2)CC2CCCO2)cc1` (stereo not drawn), the “viability” value is 97.2%.

Regarding `Cc1cccc(C)c1NC(=O)COC(=O)c1cc(-c2cccnc2)nc2ccccc12`, the “viability” value was 80.7%.

With `CCOC(=O)CC1Sc2ccccc2NC1=O` (stereo not drawn), the “viability” value is 86.3%.

With `COc1cc(O)oc1C=Nc1ccccc1`, the “viability” value was 93.3%.

In the case of `Cc1ccc(S(=O)(=O)N=Nc2c(O)[nH]c3ccccc23)cc1`, the “viability” value is 99.4%.

Take `CCOC(=O)C1=C(CSc2nc(C)ccc2C#N)OC(N)=C(C#N)C1c1cccc(OC)c1OC` (stereo not drawn): the “viability” value is 95.5%.

`Cc1nc(NC(=O)CN2CCOCC2)sc1-c1ccccc1`: the “viability” value was 91.9%.

As to `O=C(O)CC(C(=O)O)N1C(=O)/C(=C/c2ccc(-c3nc4ccccc4s3)o2)SC1=S` (stereo not drawn), the “viability” value is 97.1%.

On to `O=C1CC(c2ccco2)CC(O)=C1C=Nc1ccc(Br)cc1` (stereo not drawn), for which the “viability” value is 95.1%.

Regarding `COc1ccc(OCC(=O)O/N=C(\N)Cc2ccc(Cl)cc2)cc1`, the “viability” value is 91.2%.

As to `CCC(=O)Nc1nc2ccc(NC(C)=O)cc2s1`, the “viability” value is 90.9%.

As to `CCOC(=O)N1CCC(NC(=O)c2cc3c(C)nc4ccccc4c3o2)CC1`, the “viability” value is 102%.

Regarding `CCOC(=O)C1CCN(C(=O)c2ccc(OC)cc2OC)CC1`, the “viability” value was 106%.

On to `COc1ccc(NC(=O)Nc2cccs2)cc1OC`, for which the “viability” value was 108%.

For `CCOC(=O)Nc1nnc(-c2ccccc2OC)s1`, the “viability” value was 90.3%.

Turning to `C=CCOC(=O)CN1C(=O)c2ccccc2C1=O`, the “viability” value was 99.6%.

On to `COc1ccc(OC)c(NC(=O)CSc2nnc(CCCO)n2-c2ccccc2)c1`, for which the “viability” value was 96.8%.

For `CCn1c(SCC(=O)n2c(C)c(C)c3ccccc32)nnc1-c1ccco1`, the “viability” value was 91.6%.

Consider `CCOc1ccccc1CNC(=O)Cn1c(=O)oc2ccccc21`, for which the “viability” value is 99.8%.

Consider `COc1ccccc1N1CCN(C(=O)c2cc(-c3cccs3)on2)CC1`, for which the “viability” value was 107%.

As for `Cc1ccccc1CS(=O)(=O)Cc1ccc(C(=O)N2CCOCC2)o1`, the “viability” value was 91.3%.

In the case of `COc1ccc(OC)c(NC(=O)NCc2ccc(F)cc2)c1`, the “viability” value was 99.7%.

For `CCOc1cc(C)nc(NCCc2ccc(OC)c(OC)c2)n1`, the “viability” value is 90.1%.

In the case of `O=C1c2ccccc2C(=O)N1CCc1csc(-c2ccc(F)cc2)n1`, the “viability” value was 101%.

For the compound `Cc1cc(-c2cc(-c3ccc(Cl)cc3)nc(N)c2C#N)co1`, the “viability” value was 103%.

For the compound `COc1ccc(Oc2nc(C)cc(C)c2C#N)cc1`, the “viability” value is 99.7%.

With `O=[N+]([O-])c1cc(/C=N\Nc2nccs2)ccc1O`, the “viability” value is 108%.

As to `CC(OC(=O)c1cccs1)C(=O)NCc1ccco1` (stereo not drawn), the “viability” value was 99%.

`CCc1nc(SCC(=O)Nc2ccc(C(=O)O)cc2)n[nH]1`: the “viability” value was 96%.

Consider `CCc1cccc(NC(=O)Cn2ncn3c(cc4ccccc43)c2=O)c1`, for which the “viability” value is 96.6%.

Turning to `COCCNC(=O)COc1ccc(Br)cc1Cl`, the “viability” value was 88.5%.

For `CSc1cccc(NC(=O)CN(c2cc(C)ccc2C)S(C)(=O)=O)c1`, the “viability” value was 96.9%.

In the case of `Cn1c(CN2CCOCC2)nc2cc(NC(=O)c3ccc(F)cc3)ccc21`, the “viability” value is 94.2%.

As for `N#Cc1nc(-c2ccco2)oc1N1CCN(c2ccccc2)CC1`, the “viability” value was 96.4%.

Consider `CCC(C)(C)n1nnnc1C(c1cc2cc(C)ccc2[nH]c1=O)N1CCCc2ccccc21` (stereo not drawn), for which the “viability” value was 105%.

Turning to `O=C(OCc1ccc(Cl)cc1)c1cnccn1`, the “viability” value is 94%.

Regarding `O=C(CSc1nccn1Cc1ccccc1)Nc1nccs1`, the “viability” value was 95.5%.

As for `Cc1ccc(NC(=O)CCC(=O)NNC(=O)COc2cccc3ccccc23)c(C)c1`, the “viability” value was 95.2%.

With `CS(=O)(=O)N(CC(=O)NCc1ccc2c(c1)OCO2)Cc1ccccc1`, the “viability” value was 96.3%.

`O=C(O)Cc1ccc(C(=O)c2ccccc2)s1`: the “viability” value is 96.4%.

As to `Oc1ccc(/C=N/NC2=NCCCCC2)c(O)c1`, the “viability” value is 101%.

In the case of `Cc1ccc(C)n1Cc1ccc(C(=O)O)cc1`, the “viability” value is 88.8%.

Turning to `CC(=O)C1CCN(Cc2ccccc2)CC1`, the “viability” value is 97.3%.

Take `Cn1cccc1C(=O)NC(=O)COC(=O)CC12CC3CC(CC(Br)(C3)C1)C2`: the “viability” value was 97%.

Consider `O=C(COC(=O)c1cc(-c2ccco2)nc2ccccc12)NCc1ccc2c(c1)OCO2`, for which the “viability” value is 101%.

For the compound `Cc1nc(C(=O)N(C)C)nn1-c1cc(Cl)cc(Cl)c1`, the “viability” value is 97.7%.

Consider `CCOC(=O)c1ccc(-n2ncc(C(=O)OCC)c2N)cc1`, for which the “viability” value is 92.9%.

As to `Cc1ccc(S(=O)(=O)N2CCC(C(=O)Nc3nnc(-c4ccco4)s3)CC2)cc1`, the “viability” value was 102%.

For `CCN(CC)c1ccc(/C=N/n2c(C)cc(C)cc2=O)cc1`, the “viability” value is 92.2%.

`CCOc1ccc(Br)cc1/C=N/O`: the “viability” value was 98.1%.

Take `CCOc1ccc(N(CC(=O)NC2CCCCC2)S(=O)(=O)c2c(C)noc2C)cc1`: the “viability” value is 94.7%.

Regarding `Cc1onc(-c2ccccc2)c1C(=O)N1CCCc2ccccc21`, the “viability” value is 93.6%.

As to `C=CCn1c(SCC(=O)c2cc(C)n(C(C)COC)c2C)nc2sc(C)c(C)c2c1=O` (stereo not drawn), the “viability” value is 97.2%.

Consider `CCOC(=O)c1ccc(NS(=O)(=O)c2ccc3c(c2)oc(=O)n3C)cc1`, for which the “viability” value was 99.5%.

As to `Cc1nnc(-c2cnn(-c3ccccc3)c2N)n1Cc1cccc(C(F)(F)F)c1`, the “viability” value is 88.8%.

Take `C/C(=C1\SC(N2CCOCC2)=NC1=O)c1ccccc1`: the “viability” value is 101%.

Consider `Cc1noc(C)c1C(=O)N1CCN(c2ncccn2)CC1`, for which the “viability” value is 109%.

Regarding `COc1ccc(NS(=O)(=O)c2cccc(Cl)c2Cl)cc1S(=O)(=O)N1CCCCC1`, the “viability” value was 86.5%.

`CCC(=O)N1CCN(c2ccccc2NC(=O)c2cccc(C)c2)CC1`: the “viability” value was 107%.

Consider `O=C(NCc1ccc(Cl)cc1)c1ccccc1Oc1ccccc1`, for which the “viability” value was 102%.

As to `COC(=O)c1cccc(NC(=O)c2cccc(OC)c2)c1`, the “viability” value was 83%.

In the case of `CCC(=O)NNc1ncnc2ccccc12`, the “viability” value was 94.4%.

`COc1cc2c(cc1NC(=O)COC(=O)Cn1cnc3ccccc31)oc1ccccc12`: the “viability” value was 88.4%.

Take `CCOC(=O)N1CCC(Nc2c(-c3ccc(C)cc3)c(=O)c2=O)CC1`: the “viability” value is 98.5%.

For `Cc1cccc(CCNC(=O)CCc2nc(-c3ccccc3F)no2)c1`, the “viability” value is 95.3%.

Turning to `O=C(N/N=C/C=C\c1ccco1)c1cccnc1`, the “viability” value was 97.5%.

With `Cc1cc(C)nc(N(C#N)CN2C(=O)c3ccccc3S2(=O)=O)n1`, the “viability” value was 105%.

In the case of `COc1ccc(OC)c(-c2cc(C(=O)NCc3cccs3)no2)c1`, the “viability” value was 103%.

With `COC(=O)CSc1nnc(CNC(=O)c2cccs2)n1-c1cc(OC)ccc1OC`, the “viability” value was 94.3%.

Regarding `c1ccc2c(c1)ccc1nnc(SCc3ccc4c(c3)OCO4)n12`, the “viability” value was 94.7%.

Take `CCOC(=O)NC1(NC2CCCCC2)Oc2ccccc2O1`: the “viability” value is 106%.

Turning to `CC(C)(C)NC(=O)C1N(c2cccnc2)C(=O)C2C(C(=O)Nc3ccccc3F)C3(C)C=CC21O3` (stereo not drawn), the “viability” value is 99.9%.

With `O=C(CN1CCN(S(=O)(=O)c2ccc(Cl)cc2)CC1)Nc1ccc2c(c1)OCCO2`, the “viability” value was 87.7%.

In the case of `O=S(=O)(c1ccc(Cl)s1)N1CCN(Cc2ccccc2)CC1`, the “viability” value is 93.6%.

`CCC(C)(C)C1CCc2c(sc(NC(=O)c3ccoc3C)c2C(N)=O)C1` (stereo not drawn): the “viability” value is 93.7%.

Consider `O=C(CSc1nnc(-c2cccnc2)n1Cc1ccco1)c1ccc(Br)cc1`, for which the “viability” value is 99.4%.

In the case of `Cc1c(C(=O)Nc2ccc(Cl)cc2)c2ccccn2c1CCc1ccncc1`, the “viability” value was 105%.

Turning to `C/C(=C/C(=O)NCc1ccccc1)C(=O)O`, the “viability” value is 97.7%.

Turning to `O=C(O)CCC(=O)NNC(=O)CCC(=O)NCc1ccccc1`, the “viability” value was 112%.

As for `Cc1cc(F)ccc1S(=O)(=O)Nc1ccccc1C(=O)Nc1ccc2[nH]c(=O)[nH]c2c1`, the “viability” value was 94.2%.

Take `COC(=O)c1ccccc1NC(=O)C1CCCC1`: the “viability” value was 95.7%.

For the compound `Cc1ccc(Cc2cnc(NC(=O)/C(C#N)=C/c3ccc(-c4ccc([N+](=O)[O-])cc4)o3)s2)cc1`, the “viability” value is 99.2%.

In the case of `COc1ccc(NC(=O)/C(C#N)=C\c2cc(C)n(-c3ccc(Oc4ccc([N+](=O)[O-])cn4)cc3)c2C)cc1`, the “viability” value is 101%.

For `O=C(NCc1ccc(F)cc1)c1c(O)c2cccc3c2n(c1=O)CCC3`, the “viability” value was 90.8%.

With `CCSC1=C(C#N)C(c2cccs2)C(C(=O)OC)=C(C)N1` (stereo not drawn), the “viability” value is 96%.

Turning to `CCOC(=O)c1c(O)c2ccccc2n(-c2ccccc2)c1=O`, the “viability” value was 92.8%.

Take `CCn1c(=O)c(C(=O)NCc2ccccn2)c(O)c2ccccc21`: the “viability” value is 97.1%.

For `Cc1ccc2cc3c(NC(=O)c4cccnc4)nn(C)c3nc2c1`, the “viability” value is 94%.

On to `CN(C)C(CNC(=O)c1cccnc1Sc1ccccc1)c1ccco1` (stereo not drawn), for which the “viability” value is 96.5%.

With `O=C(c1cnn2c(C(F)F)cc(C3CC3)nc12)N1CCc2ccccc2C1`, the “viability” value is 94.5%.

Turning to `O=C(NC1CCCC1)c1ccc(CNc2c(N3CCOCC3)c(=O)c2=O)cc1`, the “viability” value was 101%.

Consider `Cc1cc(C(=O)CN2C(=O)c3ccccc3S2(=O)=O)c(C)n1CC1CCCO1` (stereo not drawn), for which the “viability” value was 106%.

As for `CN(C)[C@H]1N(C(=O)c2ccc(Br)cc2)N=C2c3ccccc3S(=O)(=O)N21`, the “viability” value was 94.4%.

In the case of `Cc1c(NS(=O)(=O)c2cccc(C(=O)NCc3ccncc3)c2)c(=O)n(-c2ccccc2)n1C`, the “viability” value is 98.7%.

Turning to `O=C(CCCc1ccccc1)N1CCN(c2ccc([N+](=O)[O-])cc2)CC1`, the “viability” value is 95.2%.

As to `Cc1ccc(-c2nc3s/c(=C\c4ccco4)c(=O)n3n2)cc1`, the “viability” value was 98.8%.

On to `O=C(NCC1CCCO1)c1cc(-c2ccco2)nc2ccccc12` (stereo not drawn), for which the “viability” value was 101%.

In the case of `CCCC(=O)Nc1cccc(-c2nc3ccccc3o2)c1`, the “viability” value is 93.2%.

With `CCn1c(SCC(=O)n2nc(C)cc2C)nnc1-c1ccc2c(c1)OCO2`, the “viability” value is 95.5%.

Regarding `Cc1c(/C=N\NC(=O)c2csc3ccccc23)cnn1C`, the “viability” value was 107%.

As to `CN(CCOCCOc1ccc2ccccc2c1)Cc1ccccc1`, the “viability” value is 80.2%.

Consider `Cc1cc(NC(=O)c2cncc(Br)c2)no1`, for which the “viability” value was 94.7%.

On to `O=C(O)c1cc(-c2ccc(N3CCOCC3)cc2)nn1-c1ccc(F)cc1F`, for which the “viability” value was 98.9%.
